Some test systems named below: NCI-H23 lung; NCI-H226 lung; NCI-H322M lung; HOP-62 NSCLC; HOP-92 NSCLC; A549/ATCC NSCLC; 786-0 renal; COLO 205 colon; DU-145 prostate; K-562 leukemia; MALME-3M melanoma; MDA-MB-231 breast; RXF 393 renal; SF-268 CNS; SF-295 CNS; SF-539 CNS; UACC-257 melanoma; M14 melanoma; NCI-H522 lung; NCI-H460 lung.
Common to all, as to assay: NCI-60 one-dose screen, 48 h (100 = growth as untreated, 0 = no growth, -100 = all killed)
Settings in all cases: 10 µM unless noted

The values below come from PubChem BioAssay (NCI).

The structures appear in SMILES notation. About 83,000 compounds went through this panel and 20% of them were active in at least one assay; those are over-represented in the sample as a whole.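 Plates (96-well) were seeded with cells, treated with compound at one concentration, and incubated for 48 hours before percent growth was determined.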 Unmarked numbers belong to inactive results. The source made the active and inactive calls. Rule for the calls: active = growth percent below 10; inactive = the rest.

`Clc1cc(Cl)c2nc(-c3ccc(-c4ccc(/C=N/NC5=NCCN5)cc4)s3)cn2c1`: the growth was 94.1% with NCI-H23 lung; 89.5% with NCI-H226 lung; 99.1% with NCI-H322M lung; 88.9% in the experiment on HOP-62 NSCLC; 14.5% with HOP-92 NSCLC; 87.7% with A549/ATCC NSCLC. The growth is 88.5% in the experiment with 786-0 renal; 93.7% with COLO 205 colon; 87.4% in the experiment on DU-145 prostate; 3.66% (active) with K-562 leukemia; 74.9% in the experiment on MALME-3M melanoma; 73.9% with MDA-MB-231 breast. For the same molecule, the growth with RXF 393 renal was 81.4%; in the experiment with SF-268 CNS, 86%; with SF-295 CNS, 98.3%; in the experiment with SF-539 CNS it was 63.5%; in the experiment with UACC-257 melanoma, 99%; in the experiment on M14 melanoma, 97.8%.

On to `CCN(CC)CCOc1ccc(/C(=C(/C)c2ccccc2)c2ccc(OC(C)=O)cc2)cc1`, for which the growth in the experiment with NCI-H23 lung is 95.7%; with NCI-H226 lung it was 105%; in the experiment on NCI-H322M lung, 100%; with HOP-62 NSCLC it was 106%; in the experiment with HOP-92 NSCLC, 81%; in the experiment on NCI-H522 lung, 102%. In addition, the growth with A549/ATCC NSCLC was 117%; in the experiment on 786-0 renal it was 98.6%; with COLO 205 colon, 113%; in the experiment with DU-145 prostate, 105%; in the experiment with K-562 leukemia, 87.2%; in the experiment on MALME-3M melanoma, 99.1%. Further, the growth was 108% in the experiment with MDA-MB-231 breast; 100% in the experiment with RXF 393 renal; 93.2% in the experiment on SF-268 CNS; 103% in the experiment with SF-295 CNS; 101% with SF-539 CNS; 120% in the experiment with UACC-257 melanoma. The growth with M14 melanoma was 98.3%.

Regarding `Cc1nc2ncccc2nc1Nc1ccc(S(=O)(=O)Nc2ccccn2)cc1`, the growth is 90.6% with NCI-H23 lung; 94.5% in the experiment on NCI-H226 lung; 96.1% in the experiment on NCI-H322M lung; 97% in the experiment on HOP-62 NSCLC; 54.3% in the experiment on HOP-92 NSCLC; 81.6% with NCI-H522 lung. Also, the growth with A549/ATCC NSCLC is 101%; in the experiment with 786-0 renal, 94.9%; in the experiment with COLO 205 colon it was 98.5%; in the experiment with DU-145 prostate it was 105%; with K-562 leukemia, 106%; in the experiment with MALME-3M melanoma it was 107%. The growth was 89.1% in the experiment on MDA-MB-231 breast; 109% with RXF 393 renal; 98.4% in the experiment with SF-268 CNS; 104% in the experiment with SF-295 CNS; 97.5% in the experiment with SF-539 CNS; 107% in the experiment with UACC-257 melanoma. Also, the growth with M14 melanoma was 97.5%.

With `CN(C)CC(C(=O)c1ccccc1)c1ccccc1` (stereo not given), the growth in the experiment with NCI-H23 lung was 58.2%; in the experiment with NCI-H226 lung it was 47.4%; in the experiment with NCI-H322M lung, 106%; with HOP-62 NSCLC it was 43.7%; in the experiment on HOP-92 NSCLC, -0.711% (active); in the experiment on NCI-H522 lung, -77.5% (active). In addition, the growth in the experiment on A549/ATCC NSCLC was 71.4%; in the experiment on 786-0 renal it was 74%; with COLO 205 colon, -48% (active); in the experiment with DU-145 prostate it was 14.7%; with MALME-3M melanoma, 57.7%; in the experiment on MDA-MB-231 breast it was 80%. Besides, the growth in the experiment with RXF 393 renal is 54.8%; in the experiment on SF-268 CNS, 5.71% (active); in the experiment on SF-295 CNS, 93.1%; with SF-539 CNS, 33.7%; in the experiment with UACC-257 melanoma, 32.7%; with M14 melanoma, -1.12% (active).

On to `COc1ccc(-c2ccc(C)n2-c2ccc(-c3nc4cc(Cl)ccc4s3)cc2)cc1`, for which the growth is 83.4% with NCI-H23 lung; 78.7% with NCI-H226 lung; 103% in the experiment on NCI-H322M lung; 102% in the experiment with HOP-62 NSCLC; 99.7% with NCI-H460 lung; 98.8% in the experiment on NCI-H522 lung. Moreover, the growth with A549/ATCC NSCLC is 95.5%; with 786-0 renal it was 106%; with COLO 205 colon, 95.9%; in the experiment on DU-145 prostate it was 112%; with MALME-3M melanoma it was 102%; with MDA-MB-231 breast it was 85.8%. Also, the growth in the experiment with RXF 393 renal is 114%; with SF-268 CNS, 111%; in the experiment on SF-295 CNS, 96.6%; in the experiment with SF-539 CNS, 109%; in the experiment with UACC-257 melanoma, 107%; in the experiment on M14 melanoma, 107%.

Regarding `COc1ccc(-c2ccc(-c3ccc(-c4ccc(C(=N)N)cc4)s3)s2)cc1OC`, the growth in the experiment with NCI-H23 lung is 88.7%; in the experiment with NCI-H226 lung, 96.7%; in the experiment with NCI-H322M lung, 111%; in the experiment with HOP-62 NSCLC, 86%; in the experiment on NCI-H460 lung, 97.7%; with NCI-H522 lung, 99.9%. Moreover, the growth is 43.1% in the experiment on A549/ATCC NSCLC; 93% with 786-0 renal; -14.7% (active) in the experiment with COLO 205 colon; 36.4% with DU-145 prostate; -50% (active) with K-562 leukemia; 92.6% in the experiment on MALME-3M melanoma. Moreover, the growth in the experiment on MDA-MB-231 breast was 80.2%; with SF-268 CNS, 87.1%; in the experiment with SF-295 CNS, 99.7%; in the experiment on SF-539 CNS, 88.9%; in the experiment with UACC-257 melanoma it was 103%; in the experiment with M14 melanoma, 99%.

Regarding `O=[N+]([O-])c1ccc(C(c2ccccc2)c2ccccc2)cc1`, the growth was 89.6% with NCI-H23 lung; 100% in the experiment with NCI-H226 lung; 78% in the experiment on NCI-H322M lung; 102% with HOP-62 NSCLC; 94% in the experiment with NCI-H460 lung; 91.5% in the experiment with A549/ATCC NSCLC. For the same molecule, the growth in the experiment with 786-0 renal was 99.4%; in the experiment with COLO 205 colon, 92.6%; with DU-145 prostate, 105%; with K-562 leukemia, 91.9%; with MALME-3M melanoma, 107%; with MDA-MB-231 breast it was 86.3%. Also, the growth was 100% with RXF 393 renal; 98.7% with SF-268 CNS; 88.7% in the experiment on SF-295 CNS; 104% in the experiment with SF-539 CNS; 96.9% with UACC-257 melanoma; 105% with M14 melanoma.

Take `Cc1ccc(C(=O)C2=Cc3cc4ccccc4n3Cc3cnnn32)cc1`: the growth was 100% in the experiment on NCI-H23 lung; 98.1% with NCI-H226 lung; 95.9% in the experiment on NCI-H322M lung; 87.4% with HOP-62 NSCLC; 86% with HOP-92 NSCLC; 64.5% in the experiment with NCI-H522 lung. For the same molecule, the growth with A549/ATCC NSCLC is 99.2%; in the experiment with 786-0 renal it was 94.6%; with COLO 205 colon, 111%; with DU-145 prostate, 113%; in the experiment on K-562 leukemia, 75.1%; with MALME-3M melanoma, 116%. In addition, the growth with MDA-MB-231 breast is 95.5%; in the experiment with RXF 393 renal it was 95.3%; with SF-268 CNS it was 101%; in the experiment on SF-295 CNS, 114%; in the experiment on SF-539 CNS, 111%; in the experiment on UACC-257 melanoma, 98.8%. In the experiment on M14 melanoma, the growth is 115%.

Regarding `O=C(/C=C/c1c[nH]c2ccccc12)c1ccc(O)c(CN2CCN(c3ccc(F)cc3)CC2)c1`, the growth is 99.8% in the experiment on NCI-H23 lung; 100% in the experiment with NCI-H226 lung; 103% with NCI-H322M lung; 95.9% in the experiment on HOP-62 NSCLC; 106% in the experiment on NCI-H460 lung; 102% with NCI-H522 lung. In addition, the growth in the experiment on A549/ATCC NSCLC was 99.5%; in the experiment on 786-0 renal, 103%; with COLO 205 colon, 109%; in the experiment on DU-145 prostate, 107%; in the experiment with K-562 leukemia, 103%; in the experiment on MALME-3M melanoma, 101%. Further, the growth with MDA-MB-231 breast is 98.7%; in the experiment with RXF 393 renal, 108%; with SF-268 CNS, 94%; with SF-539 CNS, 98.3%; in the experiment on UACC-257 melanoma, 115%; in the experiment with M14 melanoma, 99.4%.
